SMILES strings stand for the structures. About 540 (0.62%) of roughly 87,000 compounds were called active. How the calls were made is not given here. The sample as a whole holds a higher share of actives than the screen did. Results with a measured potency or affinity are listed apart.

A short description of the test: MT1-MMP gene expression reporter suppression – cell-based, luciferase reporter, luminescence (AID 618).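 Further: actives suppress MT1-MMP promoter-driven transcription so potencies describe inhibitors.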 The settings on record: MT1-MMP promoter luciferase reporter cells. Background: A reporter such as luciferase makes a cellular process visible.
Take `COc1ccc(NC(=O)C2C(=O)N(C)C3(C)CC2c2ccccc2O3)cc1` (stereo not given): the outcome was inactive.
As for `Cc1ccc2oc(-c3ccc(NC(=O)CC(C)C)cc3)nc2c1`, the call was inactive.
Consider `CSc1cc(-c2ccccc2)n(Cc2ccc(Cl)cc2Cl)c(=O)c1C#N`, for which the compound was classed as inactive.
As to `Cc1ccc(-c2csc3ncnc(NCCN4CCOCC4)c23)cc1`, the compound was called inactive.
The same measure for `Cc1cc(-c2csc(N)n2)c(C)n1C`: “inactive”; for `COc1ccc(-c2nnc3n2N=C(c2ccccc2)CS3)cc1OC`: “inactive”; for `O=C(O)c1cccc(COc2ccccc2Cl)c1`: “active”.
For `CCCN(CCC)S(=O)(=O)c1ccc(NS(=O)(=O)c2ccc(F)cc2)cc1`, the outcome was inactive.
Take `O=S(=O)(Nc1ccccn1)c1ccc(C2CCCCC2)cc1`: the call was inactive.
The same measure for `Cc1csc2nc(CSc3nc4ccccc4o3)cn12`: “inactive”.
As for `COC(=O)c1ccccc1NC(=O)c1cc(-c2cccs2)on1`, the compound was classed as inactive.
For the compound `CCCNc1ncnc2c1cnn2-c1ccc(OC)cc1`, the outcome was inactive.
Regarding `Nc1ccc2oc(-c3ccccc3Cl)nc2c1`, the compound was called active.
On to `CCC1(c2ccccc2)NC(=O)N(CC(=O)Nc2cccc(C#N)c2)C1=O` (stereo not given), for which the result was inactive.
On to `O=C(CSc1nnc(COc2ccc(Cl)cc2)o1)N1CCN(c2ccccc2)CC1`, for which the compound was classed as inactive.
For `CCOc1ccccc1C(=O)Nc1nnc(CC)s1`, the result was inactive.
Turning to `CCOC(=O)N1CCC(NC(=O)C2CCN(S(=O)(=O)N3CCC(C)CC3)CC2)CC1`, the compound was classed as inactive.
The same measure for `COc1ccc(C)cc1S(=O)(=O)N(C)CC(=O)Nc1ccccc1`: “inactive”; for `Cc1c(C(=O)OCC(C)C)[nH]c2c1C(=O)CC(c1cccs1)C2` (stereo not given): “inactive”.
Consider `COc1ccc(-c2nnn(CCC(=O)O)n2)cc1`, for which the compound was called inactive.
For `Cc1cc(C)nc(SCCn2c(N(C)Cc3ccccc3)nc3c2c(=O)n(C)c(=O)n3C)n1`, the call was inactive.
For `O=C(NCCN1CCOCC1)c1ccc2ccccc2n1`, the compound was called inactive.
Regarding `CCc1c(C)nc2ncnn2c1N1CCCC(C(=O)Nc2ccc(NC(C)=O)cc2)C1` (stereo not given), the compound was called inactive.
Under `CCSC1=C(C#N)C(c2ccc(C)s2)CC(=O)N1` (stereo not given) stands “inactive”; under `O=C(CNS(=O)(=O)c1ccccc1)NCc1ccccn1`, “inactive”; under `Cc1ccc2ccccc2c1COC(=O)c1nonc1N`, “inactive”.
Regarding `CSCC[C@H](NC(=O)OC(C)(C)C)c1nnc(SCC(N)=O)o1`, the result was inactive.
The same measure for `Cc1cccc(N2CCN(C(=O)c3ccc(CS(=O)(=O)c4ccccc4C)o3)CC2C)c1` (stereo not given): “active”.
Under `Cc1nc(-c2ccccc2)cs1` stands “inactive”; under `Cc1c(C(=O)OCC2CCCO2)[nH]c2c1C(=O)CC(c1ccc(N(C)C)cc1)C2` (stereo not given), “inactive”; under `Cc1ccc2oc(-c3cccc(NC(=O)C4CCCO4)c3)nc2c1` (stereo not given), “inactive”.
Turning to `Cc1noc(C)c1CSc1nc2ccccc2c(=O)n1-c1ccc(Cl)cc1`, the compound was classed as inactive.
In the case of `Cc1cc(NC(=O)c2ccc(Cl)cc2)no1`, the result was inactive.
Take `Nc1nonc1C(=Nc1ccccc1)NO`: the outcome was inactive.
For the compound `CCN(CCNC(=O)CC1Oc2ccccc2NC1=O)c1ccccc1` (stereo not given), the result was inactive.
For `CCCOC(=O)c1ccc(Oc2c(-c3ccc(OC)cc3O)n[nH]c2C)cc1`, the result was inactive.
On to `O=C(N1CCCC1)N1CCN(c2ncnc3c(-c4ccc(Cl)cc4)nsc23)CC1`, for which the call was inactive.
For `COc1ccccc1C(=O)Nc1ccc2c(c1)nc1n2CCSC1`, the result was inactive.
Under `CCc1nnc(NC(=O)c2cc3c(s2)CCCCC3)s1` stands “inactive”; under `CC(C)Cn1c(N)c(S(=O)(=O)c2cccs2)c2nc3ccccc3nc21`, “inactive”.
Under `Cc1cc(/C=N/n2cnnc2)c(C)n1-c1ccc(OCc2ccc(Cl)cc2)cc1` stands “inactive”.
For `O=C(Cn1nnc(-c2ccc(Cl)cc2)n1)NC1CCN(Cc2ccccc2)CC1`, the compound was called inactive.
On to `CCOC(=O)c1[nH]c(C)c(CN(Cc2ccco2)C(=O)C(F)(F)F)c1C`, for which the compound was called inactive.
As to `O=C(COc1ccc2ccccc2c1)NC1CC1`, the compound was classed as inactive.
For the compound `Nc1ccnc(C(F)(F)F)c1C(=O)c1ccccc1`, the compound was called inactive.
For `c1cncc(CNc2c3c(nc4nnnn24)CCCC3)c1`, the result was inactive.
Turning to `c1ccc2c(c1)CCN(c1nc3cc4c(cc3s1)OCO4)C2`, the outcome was inactive.
Take `COc1ccc(-c2nc(-c3ccncc3)no2)cc1OC`: the outcome was inactive.
Under `Cc1ccc(Cc2nc(-c3ccccn3)no2)cc1` stands “inactive”; under `COc1ccc(NS(=O)(=O)Cc2ccccc2Cl)cn1`, “inactive”.
For the compound `CN(C)c1ccc(-c2nc3ccccc3n2C)cc1`, the compound was classed as active.
On to `CCOC(=O)Cc1csc(SCC(=O)Nc2sc3c(c2C(N)=O)CCC3)n1`, for which the call was inactive.
Turning to `CCCCCSc1nc2c(cnn2-c2ccccc2)c(=O)[nH]1`, the call was inactive.
In the case of `COC(=O)c1ccc(OC(=O)c2ccco2)cc1`, the call was inactive.
As for `CCN1CC=C2C(C#N)=C(N)C(C#N)(C#N)[C@H](c3ccoc3)[C@H]2C1`, the compound was called inactive.
As to `c1ccc(-c2noc(-c3ccco3)n2)nc1`, the outcome was inactive.
Take `CC1(C)CC(=O)C(C2C3=C(CC(C)(C)CC3=O)Oc3ccccc32)=C(O)C1` (stereo not given): the call was inactive.
For `c1ccc(-c2ccc(-c3cn4c(n3)CCC4)cc2)cc1`, the compound was classed as inactive.
As for `c1ccc(-n2ncc3c(N4CCN(c5ccccn5)CC4)nc(N4CCCCC4)nc32)cc1`, the call was inactive.
For the compound `CCCCOc1ccc(C(=O)Nc2cccc(C)n2)cc1`, the compound was called inactive.
As to `O=c1/c(=C\c2cccn2-c2ccccc2)sc2nc3ccccc3n12`, the outcome was inactive.
In the case of `COC(=O)c1ccc(C(=O)OC)c(NC(=O)CCC(=O)O)c1`, the compound was called inactive.
Turning to `CCOC(=O)CSc1nc(C)c2ccc(C)cc2n1`, the result was inactive.
Consider `CC1C2CC(CC1(C)C)N(C(=O)Nc1ccc3nccnc3c1)C2` (stereo not given), for which the compound was called inactive.
As to `CC(=O)N(/N=C1\Sc2ccccc2C1=O)c1ccccc1C`, the outcome was inactive.
On to `CC(=O)c1ccc(N=Cc2c(O)n(-c3cc(Cl)ccc3N3CCOCC3)c(=O)c3ccccc23)cc1`, for which the outcome was inactive.
Turning to `CCOc1ccc(C(=O)Nc2cccc(C)n2)cc1`, the call was active.
With `COc1ccc(S(=O)(=O)n2c(CCN3CCOCC3)nc3ccccc32)cc1`, the result was inactive.
Take `O=C(c1cc(-c2ccc(F)cc2)on1)N1CCCC1`: the compound was classed as inactive.
Regarding `CCOC(=O)CCSc1nc(C)c2cc(C)c(C)cc2n1`, the compound was called inactive.
Regarding `CC(=O)n1nc(-c2ccccc2)nc1NCc1ccc(F)cc1`, the result was inactive.
As for `C=C(C)c1cccc(C(C)(C)NC(=O)N2CCN(CC(N)=O)CC2)c1`, the result was inactive.
`O=c1cc(N2CCOCC2)[nH]c(=O)n1-c1ccc(Cl)cc1`: the outcome was inactive.
Turning to `c1ccc(-c2noc(-c3ccc4ccccc4c3)n2)nc1`, the call was active.
For the compound `O=C(CSc1nnc(-c2ccccc2)n1Cc1ccco1)Nc1ccc(S(=O)(=O)N2CCCC2)cc1`, the result was inactive.
`CCOc1ccc(C2C(C(=O)c3cccs3)=C(O)C(=O)N2CCCn2ccnc2)cc1` (stereo not given): the result was inactive.
For `O=C(N1CCOCC1)n1nnc2ccccc21`, the call was inactive.
Regarding `N#Cc1ccc(C23CC4(C2)[C@H](CN(Cc2ccc(C(F)(F)F)cc2)[C@@H]4c2ccccc2)C3c2ccc(C(F)(F)F)cc2)cc1` (stereo not given in full), the call was inactive.
As to `COC(=O)C(C)Oc1ccc(=O)[nH]n1` (stereo not given), the compound was called inactive.
As for `c1ccc(COc2ccc(OCCn3cncn3)cc2)cc1`, the compound was classed as inactive.
Under `Cc1cc(Oc2ccc(C(C)(C)C)cc2)nc(N2CCOCC2)n1` stands “inactive”; under `COc1ccc(C(=O)Nc2cccc(C)c2)cc1`, “inactive”; under `COc1ccc(-c2nc3c(n2O)CCCC3=O)cc1OC`, “inactive”.
As to `CC(=O)Nc1ccc(N/C=C/C(=O)c2ccco2)cc1`, the outcome was inactive.
Regarding `CCOC(=O)C1=C(C)N(Cc2ccccc2)C(=O)NC1c1ccc(OC)cc1` (stereo not given), the compound was called inactive.
As for `Cc1cc(C(F)(F)F)n2ncc(-c3ccc(F)cc3)c2n1`, the result was inactive.
`COc1ccc(-c2nc(-c3ccccc3)c(-c3cc([N+](=O)[O-])ccc3C)[nH]2)cc1O`: the compound was called inactive.
Under `COc1ccccc1-c1nnc2n1N=C(c1ccc(O)c(O)c1)CS2` stands “inactive”; under `CCOC(=O)c1c(C)cc(=O)oc1C`, “inactive”.
`O=C(c1nc2nc(-c3ccccc3)cc(C(F)(F)F)n2n1)N1CCOCC1`: the compound was called inactive.
Under `Cc1[nH]c2ccc(C(=O)O)cc2c1C` stands “inactive”; under `CNC(=O)CCc1nc(-c2ccc(C(C)(C)C)cc2)no1`, “inactive”; under `O=C1CC(c2ccco2)c2ccc3ccccc3c2N1` (stereo not given), “inactive”.
Turning to `O=C(NCc1cccs1)c1cc(-c2cccc(Cl)c2)on1`, the outcome was inactive.
On to `CCN(CC)C(=O)C1CCCN(Cc2cccc(F)c2)C1` (stereo not given), for which the outcome was inactive.
Under `N#C/C(=C\c1ccc[nH]1)Sc1nc2ccccc2s1` stands “inactive”.
`O=C(O)c1cc(/C=N\O)ccc1OCc1ccccc1`: the compound was classed as inactive.
As for `CCOc1ccc(-c2nc(-c3ccncc3)no2)cc1OCC`, the result was inactive.
On to `O=C(O)CSC1CC(=O)N(c2ccc(Cl)c(Cl)c2)C1=O` (stereo not given), for which the compound was classed as inactive.
Turning to `Cc1ccc2[nH]c(-c3ccccc3)cc(=O)c2c1`, the result was active.
The same measure for `CN(C)CCCN1c2ccccc2Sc2ccc(C(F)(F)F)cc21`: “inactive”; for `CCCOc1ccc(-c2nnc(-c3ccncc3)o2)cc1`: “inactive”.
With `COc1cccc(-c2cc(C(=O)Nn3cnnc3)c3ccccc3n2)c1`, the result was inactive.
For `NC(=O)c1ccccc1N/C=C/C(=O)c1ccc(Cl)cc1`, the call was inactive.
For the compound `CCOc1ccc(-c2nnc3n2N=C(c2ccc(OC)cc2)CS3)cc1`, the compound was called inactive.
Turning to `COCc1nnc(NS(=O)(=O)c2c(C)cc(C)cc2C)s1`, the result was inactive.
In the case of `CCOP(=O)(c1ccccc1Cl)C1(O)CCCCC1` (stereo not given), the compound was classed as inactive.
Take `COc1ccc(C2=Nn3c(nnc3-c3ccccc3OC)SC2)cc1OC`: the compound was called active.
Regarding `CCCCCCc1ccc(OCC(=O)O)cc1OCC(=O)O`, the outcome was inactive.
Under `CC(=O)N(Cc1ccc(F)cc1)C1=C(NCc2ccccc2)C(=O)c2ccccc2C1=O` stands “active”; under `O=C(Nc1nncs1)C1COc2ccccc2O1` (stereo not given), “inactive”.
For `CCOC(=O)CC1=CC(C)(CC(=O)OCC)C(C#N)(C#N)C(N)=C1C#N` (stereo not given), the compound was called inactive.
On to `COc1ccc(OCc2cccc(C(=O)O)c2)cc1`, for which the compound was called active.
Turning to `COc1ccc2oc(=O)c(-c3nc(C)cs3)cc2c1`, the call was inactive.
`Cc1cc(NC(=O)c2ccccc2F)n(-c2nc3ccccc3[nH]2)n1`: the outcome was inactive.

Source of the values: PubChem BioAssay AID618 (Sanford-Burnham Center for Chemical Genomics, 2007).
